# In article PMC7862700, “An all-to-all approach to the identification of sequence-specific readers for epigenetic DNA modifications on cytosine”:
# Key:
# Experiment in all cases: DAPPL (digital affinity profiling via proximity ligation, sequencing); 10 mM Tris-HCl pH 7.5, 50 mM NaCl, 1 mM DTT, 4% glycerol, room temperature, 30 min; GST-TFs on glutathione beads, 16-mer random dsDNA library, 0.1% formaldehyde crosslink after washing; high values mean tight binding
# FEV = biological target: T1, FEV (Homo sapiens, UniProt Q99581 1-238); conditions: protein: recombinant; tags: N-terminal GST; dsDNA, one strand shown
# T1 sequence: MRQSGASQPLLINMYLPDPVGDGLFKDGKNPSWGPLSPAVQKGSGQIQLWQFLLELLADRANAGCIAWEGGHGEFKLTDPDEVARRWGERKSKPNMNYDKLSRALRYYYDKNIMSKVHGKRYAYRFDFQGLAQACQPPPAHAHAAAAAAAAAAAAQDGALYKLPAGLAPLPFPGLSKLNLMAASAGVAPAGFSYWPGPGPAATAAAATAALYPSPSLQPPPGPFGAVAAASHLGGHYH
# Outline: (§1)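 In yeast, human transcription factors were expressed with a GST fusion, then pulled down on glutathione beads and given DNA barcodes. Pooled with a tag-only sample, they were exposed to 200 nmole of a 16-mer random double-stranded DNA library (Tris/NaCl/DTT/glycerol buffer, room temperature, 30 min), washed, crosslinked with 0.1% formaldehyde, proximity-ligated using BsaI/T4 ligase for 1 h at 37 °C, PCR-amplified and read on an Illumina NextSeq500. Each hexamer's frequency of reads for a factor, divided by the matching frequency for the tag-only sample, gives the binding signal.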
# ETV5 = ETV5 (Homo sapiens, UniProt P41161 1-510); conditions: protein: recombinant; tags: N-terminal GST; dsDNA, one strand shown
# Outline: as §1
# HSF1 = HSF1 (Homo sapiens, UniProt Q00613 1-529); conditions: protein: recombinant; tags: N-terminal GST; chain copies: 3; dsDNA, one strand shown
# Outline: as §1
# SPIC = biological target: T2, SPIC (Homo sapiens, UniProt Q8N5J4 1-248); conditions: protein: recombinant; tags: N-terminal GST; dsDNA, one strand shown
# T2 sequence: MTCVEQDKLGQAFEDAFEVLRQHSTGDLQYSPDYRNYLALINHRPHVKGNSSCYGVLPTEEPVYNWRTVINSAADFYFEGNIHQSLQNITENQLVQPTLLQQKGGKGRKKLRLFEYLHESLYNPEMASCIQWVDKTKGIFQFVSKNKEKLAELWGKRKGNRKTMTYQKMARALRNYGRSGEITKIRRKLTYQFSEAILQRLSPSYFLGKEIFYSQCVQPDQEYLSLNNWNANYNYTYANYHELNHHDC
# Outline: as §1
# ELF4 = ELF4 (Homo sapiens, UniProt Q99607 1-663); conditions: protein: recombinant; tags: N-terminal GST; dsDNA, one strand shown
# Outline: as §1
# ELK4 = biological target: T3, ELK4 (Homo sapiens, UniProt P28324-2 1-405); conditions: protein: recombinant; tags: N-terminal GST; dsDNA, one strand shown
# T3 sequence: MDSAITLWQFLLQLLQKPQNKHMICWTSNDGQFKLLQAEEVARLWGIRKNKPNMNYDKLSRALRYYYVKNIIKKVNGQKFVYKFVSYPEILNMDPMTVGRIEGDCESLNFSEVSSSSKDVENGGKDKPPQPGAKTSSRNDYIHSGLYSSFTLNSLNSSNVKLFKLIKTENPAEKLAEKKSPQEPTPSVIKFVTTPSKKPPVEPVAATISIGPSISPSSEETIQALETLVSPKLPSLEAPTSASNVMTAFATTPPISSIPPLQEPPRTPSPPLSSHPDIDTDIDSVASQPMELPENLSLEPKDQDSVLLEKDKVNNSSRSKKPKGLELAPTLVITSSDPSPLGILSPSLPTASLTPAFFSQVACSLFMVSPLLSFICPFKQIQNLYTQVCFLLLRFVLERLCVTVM
# Outline: as §1
# ETV2 = biological target: T4, ETV2 (Homo sapiens, UniProt O00321 1-342); conditions: protein: recombinant; tags: N-terminal GST; dsDNA, one strand shown
# T4 sequence: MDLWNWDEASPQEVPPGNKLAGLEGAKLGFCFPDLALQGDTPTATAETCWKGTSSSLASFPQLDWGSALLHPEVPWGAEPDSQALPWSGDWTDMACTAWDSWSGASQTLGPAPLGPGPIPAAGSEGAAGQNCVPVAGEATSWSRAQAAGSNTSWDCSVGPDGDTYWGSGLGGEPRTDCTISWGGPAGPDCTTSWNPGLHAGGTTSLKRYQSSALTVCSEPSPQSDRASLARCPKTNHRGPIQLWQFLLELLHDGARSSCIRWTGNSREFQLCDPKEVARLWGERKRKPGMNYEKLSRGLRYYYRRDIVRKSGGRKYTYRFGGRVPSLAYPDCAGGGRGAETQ
# Outline: as §1
# ELF3 = biological target: T5, ELF3 (Homo sapiens, UniProt P78545 1-371); conditions: protein: recombinant; tags: N-terminal GST; dsDNA, one strand shown
# T5 sequence: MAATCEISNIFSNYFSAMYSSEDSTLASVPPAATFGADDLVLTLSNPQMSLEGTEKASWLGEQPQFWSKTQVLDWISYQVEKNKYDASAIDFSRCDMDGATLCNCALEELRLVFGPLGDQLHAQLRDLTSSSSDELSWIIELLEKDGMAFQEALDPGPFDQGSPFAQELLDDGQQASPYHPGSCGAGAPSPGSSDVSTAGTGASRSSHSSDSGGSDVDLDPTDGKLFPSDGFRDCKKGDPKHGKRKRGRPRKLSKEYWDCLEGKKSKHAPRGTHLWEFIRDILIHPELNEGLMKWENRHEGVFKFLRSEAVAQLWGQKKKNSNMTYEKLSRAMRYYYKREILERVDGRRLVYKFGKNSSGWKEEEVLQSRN
# Outline: as §1
# CRX = CRX (Homo sapiens, UniProt O43186 1-299); conditions: protein: recombinant; tags: N-terminal GST; dsDNA, one strand shown
# Outline: as §1
# ETV1 = ETV1 (Homo sapiens, UniProt P50549 1-477); conditions: protein: recombinant; tags: N-terminal GST; dsDNA, one strand shown
# Outline: as §1
# Sequence of ETV5 (P41161 whole entry): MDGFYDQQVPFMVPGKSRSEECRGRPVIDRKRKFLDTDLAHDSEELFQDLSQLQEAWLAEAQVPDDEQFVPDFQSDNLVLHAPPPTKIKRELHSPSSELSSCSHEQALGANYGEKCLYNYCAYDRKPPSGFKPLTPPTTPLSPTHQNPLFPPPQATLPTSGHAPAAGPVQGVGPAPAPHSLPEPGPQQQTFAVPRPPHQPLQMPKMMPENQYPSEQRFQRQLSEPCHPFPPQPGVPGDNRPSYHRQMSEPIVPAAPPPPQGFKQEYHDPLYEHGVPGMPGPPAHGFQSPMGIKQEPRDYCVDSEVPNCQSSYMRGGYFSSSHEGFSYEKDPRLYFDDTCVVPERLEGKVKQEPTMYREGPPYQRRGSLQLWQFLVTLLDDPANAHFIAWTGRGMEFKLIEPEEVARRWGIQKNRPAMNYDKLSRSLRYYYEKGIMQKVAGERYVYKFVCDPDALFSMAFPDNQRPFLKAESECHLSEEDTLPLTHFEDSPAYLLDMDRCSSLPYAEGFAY
# Sequence of HSF1 (Q00613 whole entry): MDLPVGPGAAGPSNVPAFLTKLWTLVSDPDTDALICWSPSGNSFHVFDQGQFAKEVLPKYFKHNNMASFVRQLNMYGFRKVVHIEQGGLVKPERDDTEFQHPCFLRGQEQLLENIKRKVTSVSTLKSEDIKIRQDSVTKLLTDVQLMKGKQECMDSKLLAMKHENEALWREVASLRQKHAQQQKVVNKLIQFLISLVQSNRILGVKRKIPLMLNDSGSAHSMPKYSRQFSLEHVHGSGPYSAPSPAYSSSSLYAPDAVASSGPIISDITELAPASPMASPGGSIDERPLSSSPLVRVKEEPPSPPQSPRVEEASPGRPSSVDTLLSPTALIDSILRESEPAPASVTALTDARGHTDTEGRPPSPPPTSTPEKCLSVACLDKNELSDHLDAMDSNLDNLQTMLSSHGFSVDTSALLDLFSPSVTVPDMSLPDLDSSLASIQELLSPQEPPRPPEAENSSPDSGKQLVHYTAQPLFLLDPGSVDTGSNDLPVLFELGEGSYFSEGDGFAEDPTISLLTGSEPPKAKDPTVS
# Sequence of ETV1 (P50549 whole entry): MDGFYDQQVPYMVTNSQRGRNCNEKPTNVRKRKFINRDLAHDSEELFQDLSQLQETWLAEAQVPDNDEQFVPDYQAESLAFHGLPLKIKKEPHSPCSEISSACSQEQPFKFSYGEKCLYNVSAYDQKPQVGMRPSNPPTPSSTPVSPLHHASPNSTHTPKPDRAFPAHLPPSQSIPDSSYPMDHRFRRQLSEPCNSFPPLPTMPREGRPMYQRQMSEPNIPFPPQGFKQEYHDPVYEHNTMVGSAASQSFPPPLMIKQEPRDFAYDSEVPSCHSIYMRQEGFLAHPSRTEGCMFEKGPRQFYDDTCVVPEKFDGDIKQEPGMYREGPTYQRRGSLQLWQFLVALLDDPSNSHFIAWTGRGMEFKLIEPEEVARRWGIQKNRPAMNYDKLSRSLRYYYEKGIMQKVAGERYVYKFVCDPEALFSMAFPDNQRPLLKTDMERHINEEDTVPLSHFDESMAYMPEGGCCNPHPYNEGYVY
# Sequence of CRX (O43186 whole entry): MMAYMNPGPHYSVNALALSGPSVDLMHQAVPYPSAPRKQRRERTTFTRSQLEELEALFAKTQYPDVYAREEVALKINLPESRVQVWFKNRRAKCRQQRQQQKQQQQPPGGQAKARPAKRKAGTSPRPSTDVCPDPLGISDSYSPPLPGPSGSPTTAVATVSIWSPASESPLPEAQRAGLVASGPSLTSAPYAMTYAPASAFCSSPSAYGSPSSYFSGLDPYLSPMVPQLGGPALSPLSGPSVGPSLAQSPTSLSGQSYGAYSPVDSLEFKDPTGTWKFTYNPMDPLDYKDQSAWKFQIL
# Sequence of ELF4 (Q99607 whole entry): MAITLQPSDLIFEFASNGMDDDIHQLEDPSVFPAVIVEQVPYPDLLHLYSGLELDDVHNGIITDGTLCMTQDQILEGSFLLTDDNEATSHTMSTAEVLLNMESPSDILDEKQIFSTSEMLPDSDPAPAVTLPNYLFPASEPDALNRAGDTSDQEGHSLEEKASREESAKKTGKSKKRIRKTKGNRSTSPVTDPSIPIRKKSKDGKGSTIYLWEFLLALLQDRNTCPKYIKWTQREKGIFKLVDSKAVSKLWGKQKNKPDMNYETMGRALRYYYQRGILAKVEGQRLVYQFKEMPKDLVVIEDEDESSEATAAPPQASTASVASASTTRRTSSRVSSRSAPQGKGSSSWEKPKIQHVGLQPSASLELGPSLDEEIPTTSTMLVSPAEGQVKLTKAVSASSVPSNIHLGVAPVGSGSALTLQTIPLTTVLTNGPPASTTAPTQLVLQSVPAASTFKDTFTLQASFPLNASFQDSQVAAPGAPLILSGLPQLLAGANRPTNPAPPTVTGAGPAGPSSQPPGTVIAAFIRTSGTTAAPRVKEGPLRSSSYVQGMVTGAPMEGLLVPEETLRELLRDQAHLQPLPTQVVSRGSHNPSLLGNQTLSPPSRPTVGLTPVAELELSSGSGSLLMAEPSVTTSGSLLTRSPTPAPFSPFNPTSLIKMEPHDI
sequence,measurement,setting,value
AATATC,binding signal,FEV,"1.56 fold enrichment (6-mer frequency, TF over GST control)"
same,binding signal,ETV5,"1.53 fold enrichment (6-mer frequency, TF over GST control)"
same,binding signal,HSF1,"1.49 fold enrichment (6-mer frequency, TF over GST control)"
same,binding signal,SPIC,"1.49 fold enrichment (6-mer frequency, TF over GST control)"
same,binding signal,ELF4,"1.44 fold enrichment (6-mer frequency, TF over GST control)"
same,binding signal,ELK4,"1.48 fold enrichment (6-mer frequency, TF over GST control)"
same,binding signal,ETV2,"1.73 fold enrichment (6-mer frequency, TF over GST control)"
same,binding signal,ELF3,"1.55 fold enrichment (6-mer frequency, TF over GST control)"
same,binding signal,CRX,"1.55 fold enrichment (6-mer frequency, TF over GST control)"
same,binding signal,ETV1,"1.56 fold enrichment (6-mer frequency, TF over GST control)"
